Drawing on PubChem BioAssay (Tox21), this text covers Potency for 23 compounds.

Experiment [1] is described as follows: qHTS assay to identify small molecule antagonists of the estrogen related receptor (ERR) signaling pathway from Tox21 library - cell viability counter screen (AID 1224834). Note: nearly all actives have a fitted effect of over 30% in size. Note: potency is the fitted concentration of half-maximal effect. In short, it runs like this:
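In this quantitative HTS format, ERR cells receive compounds in DMSO and are incubated for 17.5 h at 37 C. Live-cell protease activity is then detected with CellTiter-Fluor.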

For experiment [2], the target named is Luciferin 4-monooxygenase (Photinus pyralis) (UniProt P08659). The experiment can be described thus: qHTS assay to identify small molecule inhibitors of firefly luciferase (AID 1224835). Note: nearly all actives have a fitted effect of over 25% in size. Note: potency is the fitted concentration of half-maximal effect. In outline:
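Biochemical qHTS: compounds run as interplate titrations against purified firefly enzyme, with D-luciferin and ATP each at its KM concentration. Light output recorded by CCD imaging.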

Experiment [3] can be described thus: qHTS assay to identify small molecule antagonists of the constitutive androstane receptor (CAR) signaling pathway - cell viability counter screen (AID 1224837). Note: nearly all actives have a fitted effect of over 45% in size. Note: potency is the fitted concentration of half-maximal effect. In outline: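 In quantitative HTS format, compounds at 15 concentrations were applied to HepG2 cells double-transfected with hCAR and CYP2B6-2.2kb under 50 nM CITCO stimulation; live-cell protease activity was read after 23 hr via CellTiter-Fluor.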

Experiment [4] can be described thus: qHTS assay to identify small molecule antagonists of the estrogen related receptor signaling pathway with the pleiotropic PPARgamma coactivator (PGC) from Tox21 10K library - cell viability counter screen (AID 1224840; active = well fitted cell-killing curve with a large enough effect in the repeat runs, not every such curve was filed as active; note: nearly all actives have a fitted effect of over 40% in size; note: potency is the fitted concentration of half-maximal effect). In short, it runs like this:
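Viability counter screen, PGC/ERR cells: 17.5 h compound exposure at 37 C, CellTiter-Fluor fluorescence endpoint.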

The nature of experiment [5]: qHTS assay to identify small molecule agonists of the estrogen related receptor signaling pathway with the pleiotropic PPARgamma coactivator (PGC) from Tox21 10K library (AID 1224842). Note: nearly all actives have a fitted effect of over 15% in size. In short, it runs like this:
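PGC/ERR reporter cell line, 2,000 cells per well, incubated 6 h at 37 C before 23 nL compound in DMSO was added. After 18 h at 37 C, One-Glo luminescence read following 30 min at room temperature.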

For experiment [6], the target named is Nuclear receptor subfamily 1 group I member 3 (Homo sapiens) (UniProt Q14994). The experiment can be described thus: qHTS assay to identify small molecule antagonists of the constitutive androstane receptor (CAR) signaling pathway (AID 1224838). Note: nearly all actives have a fitted effect of over 40% in size. Note: potency is the fitted concentration of half-maximal effect. In outline: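 CITCO-stimulated (50 nM final) HepG2 cells stably transfected with hCAR and CYP2B6-2.2kb luciferase were exposed to compounds at 15 concentrations for 24 h at 37 C/5% CO2. A luciferase reagent was added and luminescence recorded after 30 min.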

Experiment [7] shares this target. Nature of the experiment: qHTS assay to identify small molecule agonists of the constitutive androstane receptor (CAR) signaling pathway (AID 1224839). Note: nearly all actives have a fitted effect of over 15% in size. Note: potency is the fitted concentration of half-maximal effect. In short, it runs like this: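 Using human hepatoma HepG2 cells engineered with hCAR and a CYP2B6-2.2kb reporter, 15-concentration compound series were incubated 24 h alongside PK11195 at 0.75 uM final, with luminescence quantified afterwards.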

Experiment [8] addresses Thyrotropin receptor (Homo sapiens) (UniProt P16473). Nature of the experiment: qHTS assay to identify small molecule agonists of the thyroid stimulating hormone receptor (TSHR) signaling pathway (AID 1224843; calls by dose curve; note: nearly all actives have a fitted effect of over 45% in size; note: potency is the fitted concentration of half-maximal effect). In outline: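 HEK293/TSHR, 800 cells/well; cpd 30 min RT; add cAMP-d2 + anti-cAMP-cryptate, 1 h RT; fluorescence read on plate reader. 15-pt titration, n=3.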
A short description of experiment [9]: qHTS assay to identify small molecule agonists of the constitutive androstane receptor (CAR) signaling pathway - cell viability counter screen (AID 1224836). Note: nearly all actives have a fitted effect of over 45% in size. Note: potency is the fitted concentration of half-maximal effect. In outline:
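Multiplexed viability check: HepG2-CYP2B6-hCAR cells, 15-point compound dosing, 0.75 uM PK11195 final, 23 h at 37 C, CellTiter-Fluor fluorescence.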

Experiment [10] can be described thus: qHTS assay to identify small molecule antagonists of the estrogen related receptor signaling pathway with the pleiotropic PPARgamma coactivator (PGC) from Tox21 10K library (AID 1224841; call rule not given here; note: actives are mostly falling curves and most rising ones were filed inactive; nearly all actives have a fitted effect of over 50% in size; note: potency is the fitted concentration of half-maximal effect). In outline: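 In the PGC/ERR line, DMSO solutions of test chemicals are pin-delivered to 2,000 cells/well six hours after dispensing. Following eighteen hours' incubation, One-Glo reagent is added and luminescence recorded.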

Molecules are shown by their SMILES. Records with an inconclusive call do not appear. Values without a mark were called inactive. Active and inactive are the calls of the source. Unless noted, calls come from the whole dose curve; as a rule, active = well fitted curve in the direction sought with a large enough effect in the repeat runs; inconclusive = weak or mixed curves; inactive = no such curve, though single readings can be large; an effect the other way counts as inactive or inconclusive.

Chain of Thyrotropin receptor (Homo sapiens) (P16473 whole entry, looked up): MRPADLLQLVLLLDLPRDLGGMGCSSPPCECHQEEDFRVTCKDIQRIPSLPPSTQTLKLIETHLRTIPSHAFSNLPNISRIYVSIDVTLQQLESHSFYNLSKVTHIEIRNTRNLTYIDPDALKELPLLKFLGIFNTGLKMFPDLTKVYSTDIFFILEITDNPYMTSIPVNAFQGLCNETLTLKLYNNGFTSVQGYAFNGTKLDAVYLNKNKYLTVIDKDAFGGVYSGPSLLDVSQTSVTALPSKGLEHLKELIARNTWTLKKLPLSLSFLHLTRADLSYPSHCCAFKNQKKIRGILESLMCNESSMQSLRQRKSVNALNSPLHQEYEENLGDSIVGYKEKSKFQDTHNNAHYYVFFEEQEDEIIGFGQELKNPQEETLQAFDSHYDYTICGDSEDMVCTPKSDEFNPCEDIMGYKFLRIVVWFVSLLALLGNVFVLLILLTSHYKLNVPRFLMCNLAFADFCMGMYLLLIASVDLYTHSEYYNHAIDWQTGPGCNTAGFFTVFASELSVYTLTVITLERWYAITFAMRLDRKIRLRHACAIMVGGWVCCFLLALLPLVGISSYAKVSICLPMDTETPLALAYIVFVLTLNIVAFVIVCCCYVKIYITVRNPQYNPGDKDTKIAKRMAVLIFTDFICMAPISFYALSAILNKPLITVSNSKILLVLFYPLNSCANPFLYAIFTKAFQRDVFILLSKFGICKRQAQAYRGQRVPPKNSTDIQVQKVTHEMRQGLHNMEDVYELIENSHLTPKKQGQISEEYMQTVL
Chain of Nuclear receptor subfamily 1 group I member 3 (Homo sapiens) (Q14994 whole entry, looked up): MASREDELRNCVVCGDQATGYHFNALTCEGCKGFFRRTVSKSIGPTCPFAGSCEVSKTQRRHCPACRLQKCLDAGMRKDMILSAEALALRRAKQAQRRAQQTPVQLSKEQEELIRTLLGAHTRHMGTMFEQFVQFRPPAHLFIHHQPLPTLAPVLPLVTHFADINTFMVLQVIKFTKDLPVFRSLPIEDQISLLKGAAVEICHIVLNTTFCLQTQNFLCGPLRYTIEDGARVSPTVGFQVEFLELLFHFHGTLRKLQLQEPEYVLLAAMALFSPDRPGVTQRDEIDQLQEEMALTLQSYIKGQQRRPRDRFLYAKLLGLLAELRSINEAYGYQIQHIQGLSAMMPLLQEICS
Chain of Luciferin 4-monooxygenase (Photinus pyralis) (P08659 whole entry, looked up): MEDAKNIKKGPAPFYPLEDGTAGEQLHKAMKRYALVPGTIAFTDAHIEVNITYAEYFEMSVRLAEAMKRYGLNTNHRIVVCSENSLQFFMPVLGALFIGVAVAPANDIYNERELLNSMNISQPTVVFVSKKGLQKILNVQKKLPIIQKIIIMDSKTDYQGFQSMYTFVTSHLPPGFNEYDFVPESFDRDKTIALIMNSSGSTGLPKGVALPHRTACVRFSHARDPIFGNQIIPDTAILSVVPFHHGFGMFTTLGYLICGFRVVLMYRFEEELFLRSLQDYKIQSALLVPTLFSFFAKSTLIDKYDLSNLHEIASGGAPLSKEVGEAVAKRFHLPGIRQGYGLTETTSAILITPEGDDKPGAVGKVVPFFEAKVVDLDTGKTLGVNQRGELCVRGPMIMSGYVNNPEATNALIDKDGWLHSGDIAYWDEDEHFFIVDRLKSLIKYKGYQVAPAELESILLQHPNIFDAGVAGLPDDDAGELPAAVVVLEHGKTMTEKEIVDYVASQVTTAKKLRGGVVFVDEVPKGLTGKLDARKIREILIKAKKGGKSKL

With `CCCCCCCCNC(C)C(O)c1ccc(SC(C)C)cc1` (centres undefined), the Potency in experiment [1] is 26.6 µM (active); in experiment [3] it was 29.8 µM (active); in experiment [4], 29.8 µM (active). The Potency result in experiment [2] and in experiment [5] was “inactive” each time.
For `Cc1ccc(O)c2ncccc12`, the Potency was 16.8 µM (active) in experiment [1], 11.9 µM (active) in experiment [3], 13.3 µM (active) in [6] and 23.7 µM (active) in experiment [4]. The Potency result in [2], in experiment [7], in [5] and in [8] was “inactive” in each case.
Take `O=C(Nc1cccc([N+](=O)[O-])c1)c1cc2ccccc2cc1O`: the Potency is 4.33 µM (active) in experiment [1]; 1.59 µM (active) in [2]; 9.69 µM (active) in experiment [3]; 2.43 µM (active) in experiment [7]; 3.86 µM (active) in experiment [4]. In addition, the Potency result in experiment [5] and in experiment [8] was “inactive” each time.
As for `N=C1N=C(N)c2cc3ccccc3cc21`, the Potency in experiment [1] is 27.3 µM (active); in [9], 24.3 µM (active); in [4], 27.3 µM (active); in experiment [8], 6.86 µM (active). Besides, the Potency result in [2] and in experiment [10] was “inactive” in each case.
Consider `O=C(NOCC1CC1)c1ccc(F)c(F)c1Nc1ccc(I)cc1Cl`, for which the Potency in experiment [1] is 18.8 µM (active); in [10], 11.9 µM (active). For the same compound, the Potency result in experiment [2], in experiment [9], in [3] and in experiment [5] was “inactive” throughout.
As to `Oc1cccc2cc3cccc(O)c3c(O)c12`, the Potency result in [1], in experiment [3], in experiment [4] and in experiment [8] was “inactive” in each case. The Potency in experiment [2] was 71.3 µM (active).
As to `Nc1c(Cl)cc(Cl)cc1Cl`, the Potency result in [1], in [2], in experiment [3], in [6], in experiment [7] and in experiment [4] was “inactive” in each case. Further, the Potency result in [8] is “inactive”.
As to `CN1CCN(CCC(=O)N2c3ccccc3Sc3ccc(C(F)(F)F)cc32)CC1`, the Potency in [1] and in experiment [4] was 29.8 µM (active) each time. Besides, the Potency result in experiment [2], in experiment [3], in [5] and in [8] was “inactive” in each case.
With `O=C(O)c1c(Cl)cccc1Cl`, the Potency result in experiment [1], in experiment [2], in experiment [3], in experiment [6], in [7] and in experiment [4] was “inactive” throughout. Further, the Potency result in [8] was “inactive”.
Regarding `CC(=O)SC[C@@H](Cc1ccccc1)C(=O)NCC(=O)OCc1ccccc1`, the Potency entry in experiment [1], in experiment [2], in experiment [3] and in experiment [4] was “inactive” throughout.
As to `CN(C/C=C/C#CC(C)(C)C)Cc1cccc2ccccc12`, the Potency result in experiment [1], in experiment [2], in experiment [3], in experiment [6], in experiment [4] and in experiment [8] was “inactive” throughout.
On to `O=c1[nH]sc2cc(Cl)ccc12`, for which the Potency result in experiment [1], in experiment [3], in experiment [7], in experiment [4], in experiment [5] and in [8] was “inactive” in each case. Moreover, the Potency is 17.4 µM (active) in experiment [2], 0.001 µM (active) in experiment [6] and 0.298 µM (active) in experiment [10].
On to `C=C(C)C(=O)OCC(O)COc1ccc(C(C)(C)c2ccc(OCC(O)COC(=O)C(=C)C)cc2)cc1` (centres undefined), for which the Potency in [1] is 48.6 µM (active); in experiment [3], 61.1 µM (active); in experiment [4], 30.6 µM (active); in [10], 43.3 µM (active). The Potency entry in experiment [2], in [7], in [5] and in experiment [8] was “inactive” in each case.
Regarding `CCCCCCCCCCCCCCCCCC[N+](C)(C)C`, the Potency was 61.3 µM (active) in experiment [1], 54.6 µM (active) in experiment [3] and 54.6 µM (active) in experiment [10]. The Potency entry in experiment [2], in [7] and in experiment [5] was “inactive” each time.
With `CCC(Cl)C(Cl)C(Cl)CC(Cl)C(Cl)C(C)Cl` (centres undefined), the Potency result in experiment [1], in experiment [2], in experiment [3] and in experiment [4] was “inactive” each time.
With `NNc1nc(-c2ccc([N+](=O)[O-])cc2)cs1`, the Potency is 6.86 µM (active) in [1], 31.7 µM (active) in experiment [2], 54.5 µM (active) in experiment [3] and 48.6 µM (active) in experiment [10]. The Potency entry in experiment [6], in experiment [7] and in experiment [5] was “inactive” each time.
For the compound `CN(C)c1ccc(C2(c3ccc(N(C)C)cc3)OC(=O)c3cc(N(C)C)ccc32)cc1`, the Potency entry in experiment [1], in experiment [2], in experiment [3], in [6], in experiment [7] and in experiment [4] was “inactive” each time. Further, the Potency result in experiment [10], in experiment [5] and in experiment [8] was “inactive” throughout.
In the case of `Oc1ccc(C2(c3ccc(O)cc3)CC3CC2C2CCCC32)cc1` (centres undefined), the Potency was 58.7 µM (active) in [1], 52.3 µM (active) in experiment [3] and 58.7 µM (active) in experiment [4]. In addition, the Potency entry in [2] and in experiment [5] was “inactive” in each case.
With `Cn1cc(C(=O)[C@@H]2CCc3nc[nH]c3C2)c2ccccc21`, the Potency entry in [1], in [2], in [3], in experiment [6], in [7] and in experiment [4] was “inactive” in each case. Moreover, the Potency result in experiment [5] and in [8] was “inactive” throughout.
For the compound `C/C=C(\C)C(=O)OCc1ccccc1`, the Potency result in experiment [1], in experiment [3], in [4], in experiment [10], in experiment [5] and in experiment [8] was “inactive” throughout. Moreover, in experiment [2], the Potency was 63.3 µM (active).
Take `C[C@@H]1C[C@H]2[C@@H]3CCC4=CC(=O)C=C[C@]4(C)[C@@]3(Cl)[C@@H](O)C[C@]2(C)[C@@]1(OC(=O)c1ccco1)C(=O)CCl`: the Potency in experiment [1] and in experiment [10] was 23.7 µM (active) throughout. The Potency result in [2], in [9], in [3], in experiment [5] and in [8] was “inactive” in each case.
As for `CC[C@H]1O[C@]2(CC[C@@H]1C)C[C@@H]1C[C@@H](C/C=C(\C)C[C@@H](C)/C=C/C=C3\CO[C@@H]4[C@H](O)C(C)=C[C@@H](C(=O)O1)[C@]34O)O2`, the Potency is 60.6 µM (active) in experiment [1], 60.6 µM (active) in experiment [3], 60.6 µM (active) in experiment [4] and 19.2 µM (active) in experiment [10]. Besides, the Potency entry in experiment [2], in experiment [7], in experiment [5] and in experiment [8] was “inactive” each time.
`CC(C)=CCOc1ccc(/C=C/C(=O)c2ccc(OCC=C(C)C)cc2OCC(=O)O)cc1`: the Potency entry in experiment [1], in [2], in experiment [3], in experiment [6], in experiment [7] and in [4] was “inactive” throughout. Further, the Potency result in [5] and in experiment [8] was “inactive” throughout. The Potency in experiment [10] was 21.1 µM (active).
